Results filed as inconclusive are left out. Entries that show only a call come without a potency. Values without a mark were called inactive. Active and inactive are the calls of the source. The call rests on the fitted dose curve; in most records, active means well fitted inhibition curve with a large enough effect; inconclusive means small, poorly fitted or top-dose-only effect; inactive means no such curve, though single readings can be large or run the other way.
Assays:
[1] = test system: Zika virus NS2B-NS3 protease (unlinked complex); assay: Primary screen GU Rhodamine qHTS for Zika virus inhibitors: Unlinked NS2B-NS3 protease assay (AID 1347159); further: nearly all actives have a fitted effect of over 60% in size
Procedure, shortened: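 In dose–response format, inhibition of unlinked protease (25 nM) was measured with 1.5 microM bis-peptide Rhodamine110 substrate. Aprotinin served as the intraplate control.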

[2] = test system: Zika virus NS2B-NS3 protease (linked construct); assay: Primary screen NINDS Rhodamine qHTS for Zika virus inhibitors (AID 1347160); further: nearly all actives have a fitted effect of over 55% in size
Procedure, shortened: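 Each compound, titrated, sat 15 min with 25 nM linked protease before 1.5 microM Rhodamine110 substrate went in. Fluorescence gain over the next 15 min, in pH 8.0 Tris with Tween 20, gave Hill-fitted curves.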

## CCO[C@@H]1OC(=O)C[C@@H]1NC(=O)[C@@H]1CCCN1C(=O)[C@@H](NC(=O)c1ccc(N)c(Cl)c1)C(C)(C)C
[1]
  Potency: inactive
[2]
  Potency: inactive

## C=C1C(OC(C)=O)CCC2(C)CC3(OC)OC(=O)C(C)=C3CC12 (configuration not stated)
[1]
  Potency: inactive
[2]
  Potency: inactive

## OC1CCC(Nc2ncc3nc(Nc4c(F)cc(F)cc4F)n([C@H]4CCOC4)c3n2)CC1 (some centres not stated)
[1]
  Potency: inactive
[2]
  Potency: inactive

## C[C@H]1CC[C@@]2(OC1)O[C@H]1CC3C4CC[C@H]5C[C@@H](O)[C@H](O)C[C@]5(C)C4=CC(=O)[C@]3(C)[C@H]1[C@@H]2C (some centres not stated)
[1]
  Potency: inactive
[2]
  Potency: inactive

## COc1ccc(C2(O)CCC(N3CC[C@@H](NC(=O)CNC(=O)c4cccc(C(F)(F)F)c4)C3)CC2)cn1 (some centres not stated)
[1]
  Potency: inactive
[2]
  Potency: inactive

## Cc1nc([C@](C)(O)CO)sc1-c1cnc(N)c(O[C@H](C)c2cc(F)ccc2-n2nccn2)c1
[1]
  Potency: inactive
[2]
  Potency: inactive

## COc1c2c(c(C)c3c1C(=O)OC3)OC1(C)CC(O)C34OC(OC)(OC3(C)C)C(O)CC4(C)C1C2 (configuration not stated)
[1]
  Potency: inactive
[2]
  Potency: inactive

## CC(C)/C=C1\NC(=O)C(C(C)C)n2c1nc1c(c2=O)C=CC=CO1 (configuration not stated)
[1]
  Potency: inactive
[2]
  Potency: inactive

## CC(O)/C=C/C1C(C)C(O[C@@H]2O[C@H](CO)[C@@H](O)[C@H](O)[C@H]2O)C(O)CC1(C)C (some centres not stated)
[1]
  Potency: inactive
[2]
  Potency: inactive

## COc1cc(OC)c(/C=C/S(=O)(=O)Cc2ccc(OC)c(NCC(=O)O)c2)c(OC)c1
[1]
  Potency: inactive
[2]
  Potency: inactive

## c1cc(Nc2cc(C3CC3)[nH]n2)nc(Nc2ccc3nc[nH]c3c2)n1
[1]
  Potency: inactive
[2]
  Potency: inactive

## CC[C@@H](N)CNc1ccnc(-c2cc(-c3cnn(C)c3)ccc2O)n1
[1]
  Potency: inactive
[2]
  Potency: inactive

## O=C(/C=C/c1ccccc1)OC[C@]12O[C@H]1[C@@H](O)[C@@H]1C=CO[C@@H](O[C@@H]3O[C@H](CO)[C@@H](O)[C@H](O)[C@H]3O)[C@@H]12
[1]
  Potency: inactive
[2]
  Potency: inactive

## COc1cc(OC)cc(C(=O)Nc2ccc(Cl)c(-c3nc4ccc(N(C)C)cc4[nH]3)c2)c1
[1]
  Potency: inactive
[2]
  Potency: inactive

## CC1CC(=O)C2=C(CCC3(O)C(O)c4c(O)cccc4C(=O)C23O)C1 (configuration not stated)
[1]
  Potency: inactive
[2]
  Potency: inactive

## CC1(C=O)CC[C@]2(C(=O)O[C@@H]3O[C@H](CO)[C@@H](O)[C@H](O)[C@H]3O)CC[C@]3(C)C(=CCC4[C@@]5(C)C[C@H](O)[C@H](O[C@@H]6OC[C@@H](O)[C@H](O)[C@H]6O)[C@@](C)(CO)C5CC[C@]43C)C2C1 (some centres not stated)
[1]
  Potency: inactive
[2]
  Potency: inactive

## O=C(O[C@H]1[C@@H]2C=CO[C@@H](O[C@@H]3O[C@H](CO)[C@@H](O)[C@H](O)[C@H]3O)[C@@H]2[C@@]2(CO)O[C@@H]12)c1ccccc1
[1]
  Potency: inactive
[2]
  Potency: inactive

## c1ccc(-c2ncc(CN3CCN(c4ncccn4)CC3)[nH]2)cc1
[1]
  Potency: inactive
[2]
  Potency: inactive

## CC(=O)CC1CCC(C(C)C(=O)OCC(O)CO)O1 (configuration not stated)
[1]
  Potency: inactive
[2]
  Potency: inactive

## C/C=C1\[C@H](O[C@@H]2O[C@H](CO)[C@@H](O)[C@H](O)[C@H]2O)OC=C2C(=O)OCCc3ccc(O)c(c3)Oc3ccc(cc3)CCOC(=O)C[C@H]21
[1]
  Potency: inactive
[2]
  Potency: inactive

## Cc1c(NC(=O)c2cc(C(N)=O)nc3cc(F)ccc23)c(C(F)(F)F)nn1Cc1ccc(C#N)cc1
[1]
  Potency: inactive
[2]
  Potency: inactive

## Cc1c2cc(c(C(=O)O)c1C)OC1OC(C(O)C(O)C1O)C(O)C(O)C1OC(O2)C(O)C(O)C1O (configuration not stated)
[1]
  Potency: inactive
[2]
  Potency: inactive

## NCc1ccc(Nc2ncc(F)c(Nc3ccccc3)n2)cc1
[1]
  Potency: inactive
[2]
  Potency: inactive

## C[C@@H]1O[C@@H](O[C@@H]2[C@@H](O[C@@H]3O[C@@H](C)[C@H](O[C@@H]4OC[C@H](O)[C@H](O[C@@H]5OC[C@@H](O)[C@H](O)[C@H]5O)[C@H]4O)[C@@H](O[C@@H]4OC[C@](O)(CO)[C@H]4O)[C@H]3O)[C@H](OC(=O)[C@]34CCC(C)(C)C[C@H]3C3=CCC5[C@@]6(C)C[C@H](O)[C@H](O[C@@H]7O[C@H](CO[C@@H]8OC[C@H](O)[C@H](O)[C@H]8O)[C@@H](O)[C@H](O)[C@H]7O)C(C)(C)C6CC[C@@]5(C)[C@]3(C)C[C@H]4O)OC[C@H]2O)[C@H](O)[C@H](O)[C@H]1O (some centres not stated)
[1]
  activity change, negative = inhibition: 11.8% [at 19.1 µM]
[2]
  activity change, negative = inhibition: 1.34% [at 10.7 µM]

## CC(Cc1cc2c(c(C(N)=O)c1)N(CCCO)CC2)NCCOc1ccccc1OCC(F)(F)F (configuration not stated)
[1]
  Potency: inactive
[2]
  Potency: inactive

## C=C1C(=O)OC2C1C(O)CC1(C)C(O)CCC(C=O)C21 (configuration not stated)
[1]
  Potency: inactive
[2]
  Potency: inactive
